Source: PubChem
Sampled rows, rich in hits. Any-hit rate of the full collection: about 2.4%.
eIF4H inh: inhibitors of RNA binding by human eIF4H | Q15056 | eIF4H fluorescence polarization binding assay | inhibition, % at 35 µM | 0.94% of 290,000 active | AID 2012;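 further: calls also rest on retests at 20 µM and on dose response follow-up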
HMGR II inh: inhibitors of class II HMG-CoA reductase from Enterococcus faecalis; purified E. faecalis HMGR, NADPH absorbance 340 nm kinetic; inhibition, % at 10 µM; 0.41% of 190,000 active; AID 1066;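 active means inhibition above a set limit, the median over all tested compounds plus 3 SD, cut at about 9.5% in these data; inconclusive means no clear call, values can overlap the other calls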;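 further: enzyme runs in reverse so mevalonate oxidation gives rising NADPH absorbance; 0% = complete reaction with DMSO and 100% = background rate lacking mevalonate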
MLLE-PAM2 inh: inhibitors of microRNA-mediated deadenylation, human PABP1 MLLE binding; P11940; inhibition, % at 20 µM; GST-MLLE / FITC-PAM2 fluorescence polarization; 0.36% of 360,000 active; AID 588489; in the data active means inhibition above about 35%, passing the limit was not always enough;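 further: plate controls were DMSO wells with GST-MLLE for no effect and wells lacking GST-MLLE protein for full effect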
Target sequence (P11940 whole entry, looked up): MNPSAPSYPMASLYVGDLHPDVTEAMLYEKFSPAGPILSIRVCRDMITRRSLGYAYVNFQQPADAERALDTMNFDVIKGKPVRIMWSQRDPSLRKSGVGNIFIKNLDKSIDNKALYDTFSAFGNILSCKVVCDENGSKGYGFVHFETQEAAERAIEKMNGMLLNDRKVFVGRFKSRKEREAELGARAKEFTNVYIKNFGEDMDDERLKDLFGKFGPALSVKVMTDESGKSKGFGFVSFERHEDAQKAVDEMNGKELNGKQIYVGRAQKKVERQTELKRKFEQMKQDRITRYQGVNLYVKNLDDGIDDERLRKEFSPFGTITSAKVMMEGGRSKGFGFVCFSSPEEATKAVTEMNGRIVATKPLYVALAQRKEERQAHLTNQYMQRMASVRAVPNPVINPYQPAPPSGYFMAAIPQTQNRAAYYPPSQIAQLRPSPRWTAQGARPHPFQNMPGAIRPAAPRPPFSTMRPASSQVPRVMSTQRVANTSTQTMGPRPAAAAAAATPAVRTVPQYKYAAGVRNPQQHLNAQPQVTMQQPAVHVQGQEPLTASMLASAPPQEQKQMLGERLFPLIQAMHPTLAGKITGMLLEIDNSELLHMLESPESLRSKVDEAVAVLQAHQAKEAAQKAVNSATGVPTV
PABP polyA inh: PABP-poly(A) binding inhibition; P11940; calls only at 35 µM; PABP-poly(A) RNA binding, fluorescence polarization; 1% of 290,000 active;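 further: calls also rest on retests at 20 µM and on dose response follow-up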
PHOSPHO1 inh: inhibitors of human PHOSPHO1 phosphatase. AID 1565. inhibition, % at 13.3 µM. Q8TCT1. 1.1% of 290,000 active. recombinant PHOSPHO1, absorbance phosphatase assay; in the data active means inhibition above about 60%
* marks the source's active call; other numbers are inactive results; i = inactive; u = inconclusive; x = not tested or not shown; + = active, no number. Unless noted, how the calls were made is not given here.

SMILES | eIF4H inh | HMGR II inh | MLLE-PAM2 inh | PABP polyA inh | PHOSPHO1 inh
O=C(O)CCCN1C(=O)/C(=C\c2ccccc2OCc2ccccc2)SC1=S | -1 | x | 12 | i | 10
Cc1cccc(C)c1N1CCN(C(=O)N2CCCCC2)CC1 | 11 | 14* | -10 | i | 37
COc1ccccc1C1CCCN1Cc1nc(-c2ccc(C)s2)oc1C (configuration not stated) | 6 | 12* | -23 | i | 24
Cc1cc2ccccc2n1CCNC(=O)C1CC1 | 112 | x | 20 | + | 25
CCN(CC(=O)NCc1ccc(F)cc1)C(=O)/C=C/c1ccc(S(=O)(=O)N(CC)CC)cc1 | -1 | x | -2 | i | 32
CCc1noc(C)c1C(=O)OCC(=O)NC(=O)c1ccccc1 | 2 | x | 5 | i | 36
CCCNC(=O)c1ccccc1NC(=O)COc1cccc2c1OC(C)(C)C2 | x | x | 1 | x | x
Cc1cc(C)c[n+](-c2nc([O-])sc2C=O)c1 | 9 | 0 | 15 | i | 96*
N#C/C(=C\c1c(N2CCC(C(N)=O)CC2)nc2ccccn2c1=O)C(=O)NCc1ccco1 | 62* | -3 | -7 | + | 8
COC(c1ccccc1)c1nnc(CCC(=O)NC2C3CC4CC(C3)CC2C4)o1 (configuration not stated) | -1 | 4 | -2 | i | 60*
CCC(Oc1ccc(F)cc1)C(=O)N1CCCCCCC1 (configuration not stated) | -3 | x | -3 | i | x
Cc1ccc([C@H]2C(C#N)=C(N)Oc3cc(C)oc(=O)c32)o1 | 35 | 0 | 16 | i | 36
CCN(C[C@H]1N[C@@](CC)(C(=O)OC)[C@H]2C(=O)N(C)C(=O)[C@@H]12)C(=O)Nc1ccccc1 | x | x | 10 | x | x
CCc1cccc(CC)c1NC(=O)COC(=O)c1cccc(-c2ccc(OC(C)=O)cc2)c1 | + | 0 | -2 | i | -1
CN(C)c1ccc(NC(=O)COC(=O)CCC(=O)c2ccc(F)cc2)cc1 | -10 | -2 | 11 | i | 100*
O=C(N/N=C/c1ccccc1C(=O)O)c1cc(-c2ccc3c4c(cccc24)CC3)n[nH]1 | 18 | 13* | -8 | u | -12
Cc1ccc(N(CC(N)=O)C2SC(=O)N(C)C2=O)cc1 (configuration not stated) | -4 | -2 | 30 | i | -42
CC1=CC(C)(C)[N+](C)(C)c2ccccc21 | -8 | 1 | -98 | + | 24
O=C(c1c(F)cccc1F)N1CCCC(c2nc(-c3ccc(F)cc3)no2)C1 (configuration not stated) | -6 | x | -4 | i | 62*
O=C(O)/C=C/c1ccc([N+](=O)[O-])o1 | 82 | -4 | -14 | i | -4
O=C(CC1C(=O)NCCN1Cc1ccc(-c2ccccc2)cc1)NCC1CC1 (configuration not stated) | 4 | -1 | 19 | i | 60*
O=C(O)c1cc(-c2ccc(/C=C3/SC(=S)N(Cc4ccccc4)C3=O)o2)ccc1Cl | 86* | -1 | i | + | 65*
Cc1ccc2c(c1)C1CN(C)CCC1N2CC(=O)N(C)c1ccccc1 (configuration not stated) | -2 | 1 | -108 | i | 83*
Nn1c(C2COc3ccccc3O2)n[nH]c1=S (configuration not stated) | 0 | x | -32 | i | 78*
O=C(N/N=C/C(Cl)=C\c1ccccc1)c1cnccn1 | -10 | -4 | -14 | i | 14
SMILES | eIF4H inh | HMGR II inh | MLLE-PAM2 inh | PABP polyA inh | PHOSPHO1 inh
Cc1cc(NC(=O)Nc2ccc(OCc3ccccc3)cc2)n(C)n1 | -5 | x | -4 | i | x
Cc1c(NC(=S)NC(=O)c2cccc3ccccc23)cccc1C(=O)O | -10 | x | 44* | i | 36
COc1ccc(/C=C2/C(=O)OCc3cc(OC)c(OC)cc32)cc1 | + | -1 | 3 | + | -8
COc1ccccc1NS(=O)(=O)c1cccc(C(=O)NCC2(N3CCCCC3)CCCCC2)c1 | x | x | 13 | x | x
CCOC(=O)c1c(C)[nH]c(C)c1C(=O)COC(=O)/C=C/c1ccco1 | x | x | 3 | x | x
CCN(CC)S(=O)(=O)c1cccc(C(=O)N/N=C2\CCCC(=O)C2)c1 | 55 | x | -5 | + | 25
CCC(C)(C)n1nnnc1C(c1cc2cc(C)ccc2[nH]c1=O)N1CCCc2ccccc21 (configuration not stated) | 0 | -7 | 9 | i | 75*
O=C(CCN1CCN(c2ccccc2)CC1)Nc1ccc2c(c1)OCO2 | 4 | 1 | -9 | i | 2
CCCn1c(SCC(=O)NC(=O)NCc2ccco2)n[nH]c1=O | 74* | -2 | x | + | -31
CCn1c(C)cs/c1=N\C(=S)Nc1ccccc1C | -13 | 0 | -87 | i | -17
O=C1NC(=S)S/C1=C/c1ccc(N2CCOCC2)o1 | 87* | -5 | -88 | + | 86*
Cc1nnc2n(c1=O)C(CS(=O)(=O)c1ccc3ccccc3c1)CS2 (configuration not stated) | -3 | -5 | -3 | i | -5
COc1ccc(C(=O)NC(=S)NNC(=O)c2ccco2)cc1 | 12 | x | -15 | i | -61
Nc1ncnc2c1ncn2[C@@H]1O[C@H](C(=O)NCC2CCN(Cc3ccccc3)CC2)[C@@H](O)[C@H]1O | x | x | 8 | x | x
Cc1cc(Cl)ccc1OCC(=O)Nc1ccccc1C(=O)N1CCOCC1 | 14 | x | 7 | i | 61*
CCc1cccc(C)c1NC(=O)CN1CCN(S(=O)(=O)c2ccc(C(C)(C)C)cc2)CC1 | x | x | 2 | x | x
O=C(Nc1ccccc1SC(=O)c1ccccc1)c1ccccc1 | x | x | 22 | x | x
N#Cc1ccc(N=c2ssnc2Cl)cc1 | -6 | -6 | 24 | i | -88
N#CCCn1cc(/C=N/O)c(-c2ccccc2)n1 | 1 | -1 | 2 | i | -5
COc1ccc(N2CCN(C(=O)CN(c3cccc(Br)c3)S(C)(=O)=O)CC2)cc1 | 2 | -5 | -6 | i | -29
N#CCCn1cc(/C=N/NC(N)=S)c(-c2ccc(-c3ccccc3)cc2)n1 | 1.9* | -1 | -35 | i | -4
CC1C/C(=C/c2cccn2C)C(=O)/C(=C/c2cccn2C)C1 (configuration not stated) | 58* | -13 | 160 | + | 42
CN(Cc1cnc2nc(N)nc(N)c2n1)c1ccc(C(=O)NC(CCC(=O)O)C(=O)O)cc1 (configuration not stated) | x | x | 67* | x | x
O=C(N/N=C/C(Cl)=C/c1ccccc1)c1cnccn1 | -2 | 14* | -9 | i | -3
COc1ccc2c(c1)cc1c(=O)n(CC(=O)NCCCN3CCOCC3)nc(C)n12 | -6 | x | -7 | i | 26
SMILES | eIF4H inh | HMGR II inh | MLLE-PAM2 inh | PABP polyA inh | PHOSPHO1 inh
Cc1cc(O)c(/C=N/Nc2ccc(F)cc2)c(=O)o1 | 8 | -1 | 3 | i | -100
Cc1ccc(-c2ccc(/C=N/N3C(=O)C4C5C=CC(C6CC56)C4C3=O)o2)c([N+](=O)[O-])c1 (configuration not stated) | 30 | -2 | 11 | i | 69*
Cc1c(O)cc2c(c1O)C(=O)CC(c1ccc(O)cc1)O2 (configuration not stated) | 95* | 0 | -4 | + | 40
Cc1cc(C)cc(NC(=O)c2sc3nc(C)cc(C)c3c2N)c1 | -3 | x | 25 | i | 30
CCCc1cc(=O)oc2cc(C)cc(OCC(=O)Nc3cccnc3)c12 | -2 | x | -2 | i | 62*
Nc1cccc2cccc([N+](=O)[O-])c12 | x | x | 12 | x | x
